Several values for one entry are separate records, joined by “and”; a condition that tells them apart may be missing. Equal values may be shown once. Results filed as inconclusive are left out. Where a structure was tested more than once in an assay, its records may differ in their call. Activity calls are given as the source filed them. Calls come from the whole dose curve; as a rule, active = well fitted curve in the direction sought with a large enough effect in the repeat runs; inconclusive = weak or mixed curves; inactive = no such curve, though single readings can be large; an effect the other way counts as inactive or inconclusive.
Assays:
[1] = A CellTox Green Cytotoxicity Assay to monitor cytotoxicity in HEK293 cells - 32 hour (AID 1224881); note: nearly all actives have a fitted effect of over 40% in size; note: potency is the fitted concentration of half-maximal effect
Summary of the method: (§1)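 Cytotoxicity was tracked continuously in HEK293 cells by a DNA-binding dye excluded from viable cells. Compounds were transferred in DMSO 5 h after seeding; fluorescence was recorded at intervals up to 40 h.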

[2] = A CellTox Green Cytotoxicity Assay to monitor cytotoxicity in HepG2 cells - 0 hour (AID 1224882); note: nearly all actives have a fitted effect of over 35% in size; note: potency is the fitted concentration of half-maximal effect
Summary of the method: (§2)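 Real-time, homogeneous cytotoxicity readout: dead-cell DNA staining by CellTox Green in HepG2 monolayers, fluorescence measured at timed intervals up to 40 h of continuous compound exposure.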

[3] = qHTS RealTime-Glo MT Cell Viability Assay in HepG2 cells - 16 hour (AID 1224885); note: nearly all actives have a fitted effect of over 50% in size
Summary of the method: (§3)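 Viability was tracked continuously by NanoLuc luminescence from prosubstrate reduced by living HepG2 cells, at successive time points over 40 h of compound exposure. Cells with reagent were preincubated 5 h at 37 °C before compound addition.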

[4] = qHTS RealTime-Glo MT Cell Viability Assay in HEK293 cells - 24 hour (AID 1224886); note: nearly all actives have a fitted effect of over 50% in size; note: potency is the fitted concentration of half-maximal effect
Summary of the method: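 Viability tracked continuously by luminescence as live cells reduce a prosubstrate for NanoLuc; HEK293 cells preincubated 5 h, compound-treated at 37 C, and read at 0, 8, 16, 24, 32 and 40 h.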

[5] = qHTS RealTime-Glo MT Cell Viability Assay in HEK293 cells - 8 hour (AID 1224887); note: nearly all actives have a fitted effect of over 50% in size; note: potency is the fitted concentration of half-maximal effect
Summary of the method: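 Nonlytic bioluminescent viability monitoring. HEK293 at 600 cells/well with reagent; 5 h settle; compound transfer by pintool; plates held at 37 C and read at set time points.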

[6] = A CellTox Green Cytotoxicity Assay to monitor cytotoxicity in HEK293 cells - 16 hour (AID 1224888); note: nearly all actives have a fitted effect of over 35% in size; note: potency is the fitted concentration of half-maximal effect
Summary of the method: as §1

[7] = qHTS RealTime-Glo MT Cell Viability Assay in HepG2 cells - 0 hour (AID 1224889); note: nearly all actives have a fitted effect of over 50% in size; note: potency is the fitted concentration of half-maximal effect
Summary of the method: as §3

[8] = A CellTox Green Cytotoxicity Assay to monitor cytotoxicity in HepG2 cells - 32 hour (AID 1224883); note: nearly all actives have a fitted effect of over 50% in size; note: potency is the fitted concentration of half-maximal effect
Summary of the method: as §2

[9] = A CellTox Green Cytotoxicity Assay to monitor cytotoxicity in HEK293 cells - 8 hour (AID 1224884); note: nearly all actives have a fitted effect of over 35% in size; note: potency is the fitted concentration of half-maximal effect
Summary of the method: as §1

Measured: Potency

C[C@]12CCC(=O)C(O)=C1CC[C@@H]1[C@@H]2CC[C@]2(C)C(=O)CC[C@@H]12
21.9 µM (active) and inactive: [7]
not listed: [8] | [9]
inactive: all other assays above

O=C(Nc1ccc(Br)cc1)c1cc(Br)cc(Br)c1O
inactive and 43.6 µM (active): [2]
inactive: [3] | [4] | [5]
inactive and 38.9 µM (active): [9]
38.9 µM (active) and inactive: [1]
active: [8] 19.4 µM and 27.5 µM and 21.3 µM | [7] 21.8 µM

CCCCCCOC(=O)c1ccccc1C(=O)OCCCCCC
not listed: [9]
inactive: all other assays above

Nc1ccc(Cl)cc1N
inactive and 19.5 µM (active): [2]
active: [1] 21.9 µM | [5] 40.4 µM | [6] 24.5 µM
inactive: [3] | [7]

CC(C)Oc1cc(-n2nc(C(C)(C)C)oc2=O)c(Cl)cc1Cl
608 nM (active) and inactive: [1]
active: [4] 30.9 µM
inactive: [2] | [8] | [3] | [7]

Cc1ccc2c(c1N)C(=O)c1ccccc1C2=O
active: [5] 7.68 µM and 6.92 µM
not listed: [4]
inactive: all other assays above

Nc1ccc(-c2ccccc2)cc1
7.11 µM (active) and inactive: [4]
inactive: all other assays above

O=C(O)C(F)(F)C(F)(F)C(F)(F)C(F)(F)C(F)(F)C(F)(F)C(F)(F)F
not listed: [9]
inactive: all other assays above

OCC(O)CO
not listed: [4]
inactive: all other assays above

CC(O)CCO (configuration not stated)
inactive: all assays above
